The record followed here is PubChem BioAssay (EPA / NIEHS).

Inconclusive results are not listed. The source made the active and inactive calls. The calls were made as follows, unless noted: active = hit-call score of the fitted dose curve at least 0.9, where 1 is the maximum; inconclusive = response in the unintended direction; inactive = score below 0.9.

Experiment [1] in a line: TOX21_p53_BLA_p2_viability: Viability Assessment in the Tox21 HCT-116 p53 Agonism Beta-lactamase Assay, Phase 2 (AID 2283591).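 Also: compound exposure lasted 16 h at 37 °C; actives lower the ATP signal meaning cytotoxicity.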 The essentials: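 HCT116 p53-bla cells, 4000/well, dosed after 5 h plating (217-fold dilution of DMSO stocks) and incubated 16 h at 37C. Viability taken as cellular ATP by CellTiter-Glo luminescence after 30 min RT; signal loss marks cytotoxicity.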

The target of experiment [2] is Cellular tumor antigen p53 (Homo sapiens) (UniProt P04637). Put plainly: TOX21_p53_BLA_p2_ratio: Tox21 HCT-116 p53 Agonism Beta-lactamase Assay, Ratio, Phase 2 (AID 2283592). The gist of the method: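 Ratio endpoint: beta-lactamase cleavage of CCF4-AM, blue (460 nm) over green (530 nm). HCT116 reporter line; 16 h treatment, 37C; substrate 2 h RT.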
The nature of experiment [3]: TOX21_p53_BLA_p3_viability: Viability Assessment in the Tox21 HCT-116 p53 Agonism Beta-lactamase Assay, Phase 3 (AID 2283593).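 Also: cells exposed to compound for 16 h before reading.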 The gist of the method:
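HCT116 cells, 4000/well, dosed 5 h after plating by pin transfer (217-fold dilution from DMSO stock) and incubated 16 h at 37C, 5% CO2. Viability read as ATP luminescence with CellTiter-Glo after 30 min at room temperature.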

Experiment [4] addresses Cellular tumor antigen p53 (Homo sapiens) (UniProt P04637). Nature of the experiment: TOX21_p53_BLA_p3_ratio: Tox21 HCT-116 p53 Agonism Beta-lactamase Assay, Ratio, Phase 3 (AID 2283596). The essentials: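 Cells were seeded at 4000/well, rested 5 h at 37C, then dosed with DMSO compound solutions (217-fold dilution) for 16 h. CCF4-AM substrate was loaded for 2 h at room temperature, and the 460/530 nm emission ratio was fitted for gain of signal versus DMSO.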

The nature of experiment [5]: TOX21_p53_BLA_p4_viability: Viability Assessment in the Tox21 HCT-116 p53 Agonism Beta-lactamase Assay, Phase 4 (AID 2283597).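 Also: hits lower the luminescence signal meaning cytotoxicity.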 The gist of the method:
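Cytotoxicity was inferred from loss of CellTiter-Glo luminescence. HCT116 cells had been dosed with compounds after 5 h plating, incubated 16 h at 37C and 5% CO2, and exposed to the CCF4-AM substrate for 2 h.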

In experiment [6] the target is Cellular tumor antigen p53 (Homo sapiens) (UniProt P04637). Put plainly: TOX21_p53_BLA_p5_ratio: Tox21 HCT-116 p53 Agonism Beta-lactamase Assay, Ratio, Phase 5 (AID 2283599). The essentials: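 HCT-116 p53-bla cells (4000/well) plated 5 h, dosed with compound (217-fold DMSO dilution) for 16 h at 37 C; CCF4-AM substrate 2 h at room temperature. Activity is the 460/530 nm emission ratio (405 nm excitation), fitted in gain-of-signal direction versus DMSO.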

Experiment [7] can be described thus: TOX21_p53_BLA_p5_viability: Viability Assessment in the Tox21 HCT-116 p53 Agonism Beta-lactamase Assay, Phase 5 (AID 2283600). The gist of the method: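 Luciferase-coupled ATP quantitation of cells treated for 16 h (37C, 5% CO2) with test chemicals delivered in DMSO via a 217-fold dilution; 4000 cells/well; reagent incubated 30 min at room temperature before luminescence reading.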

Experiment [8] deals with Cellular tumor antigen p53 (Homo sapiens) (UniProt P04637). Nature of the experiment: TOX21_p53_BLA_p4_ratio: Tox21 HCT-116 p53 Agonism Beta-lactamase Assay, Ratio, Phase 4 (AID 2283601). The essentials: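 HCT-116 p53 beta-lactamase reporter cells (4000/well) preincubated 5 h, then compound (217-fold dilution of DMSO stock) for 16 h at 37C. CCF4-AM substrate added 2 h at room temperature; 460/530 nm emission ratio fitted upward versus DMSO.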

Experiment [9] can be described thus: ACEA_ER_AUC_viability: ACEA Biosciences xCELLigence Real-Time Cell Analysis on Estrogen Receptor Agonism for Viability (AID 2283782).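 Also: hit means loss of impedance signal meaning reduced cell growth or viability.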 The gist of the method: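 Read-out: real-time electrical impedance (RT-CES) area under curve, loss of signal taken as reduced viability, normalized to DMSO baseline. T-47D cells, charcoal-stripped serum medium, compounds up to 100 uM final, continuous exposure, 80 h.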

The target of experiment [10] is Thyroid hormone receptor alpha (Rattus norvegicus) + Thyroid hormone receptor beta (Rattus norvegicus) (UniProt P18113+P63059). Put plainly: TOX21_TR_LUC_GH3_Agonist_Followup: Tox21 GH3 Thyroid Hormone Receptor Agonism Luciferase Follow-Up Assay (AID 2283939). The essentials: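 Agonist-mode confirmatory run: 15 concentrations (5 nM to 92 uM final) on GH3 rat pituitary cells, 24 h at 37C/5% CO2, T3 as positive control. Luminescence read with ONE-Glo after 30 min.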

The next experiment deals with THRA (gene 7067) (UniProt P10827). Nature of the experiment: TOX21_TRA_COA_Agonist_Followup_ratio: Tox21 Thyroid Hormone Receptor alpha Agonism through Coactivator Recruitment Follow-Up Assay, Ratio (AID 2283948; active = hit-call score of the fitted dose curve at least 0.9, where 1 is the maximum; inactive = score below 0.9). The gist of the method:
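Read-out is the 520/495 nm emission ratio (ex 340 nm), scaled between DMSO-only wells as 0% and T3 wells as 100%. It reflects fluorescein-SRC-2 peptide recruitment to GST-TRα LBD detected via terbium anti-GST antibody.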

Experiment [11] addresses THRB (gene 7068) (UniProt P10828). Put plainly: TOX21_TRB_BLA_Agonist_Followup_ratio: Tox21 Thyroid Hormone Receptor beta Agonism Beta-lactamase (BLA) Follow-Up Assay, Ratio (AID 2283954). The gist of the method:
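Agonist mode: compounds (11-point, triplicate) incubated 18 h with HEK293T cells carrying GAL4-DBD/human TRβ-LBD and UAS-β-lactamase. Blue/green (460/530 nm) FRET ratio read after 2 h CCF4-AM loading; CellTiter-Glo viability run in the same plates.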

The target is the same in experiment [12]. Put plainly: TOX21_TRB_COA_Agonist_Followup_ratio: Tox21 Thyroid Hormone Receptor beta Agonism through Coactivator Recruitment Follow-Up Assay, Ratio (AID 2283963; active = hit-call score of the fitted dose curve at least 0.9, where 1 is the maximum; inactive = score below 0.9). The gist of the method:
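First, the GST-fused TRβ ligand-binding domain (5.0 nM) was incubated with test compound in 0.10% BSA. Next, fluorescein-tagged SRC-2 peptide (200 nM) and terbium anti-GST antibody (2 nM) were added. Finally, TR-FRET emission ratios were normalized against DMSO and T3 controls.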

Experiment [13] has as its target Retinoic acid receptor RXR-alpha (Homo sapiens) (UniProt P19793). Put plainly: TOX21_TR_RXR_BLA_Agonist_Followup_ratio: Tox21 Thyroid Hormone Receptor beta Retinoid X Receptor alpha (RXRa) Agonism Beta-lactamase (BLA) Follow-Up Assay, Ratio (AID 2283968). The gist of the method:
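Read-out: blue/green (460:530 nm) FRET ratio from cleaved vs uncleaved CCF4 substrate, fitted for gain of signal relative to DMSO. Cells: HEK293T with RXRa-UAS-bla reporter; 16 h compound exposure, 11 concentrations, triplicate.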

Experiment [14] is described as follows: TOX21_TR_RXR_BLA_Agonist_Followup_viability: Viability Assessment in the Tox21 Thyroid Hormone Receptor beta Retinoid X Receptor alpha (RXRa) Agonism Beta-lactamase (BLA) Follow-Up Assay (AID 2283970). The gist of the method: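 CellTiter-Glo ATP quantitation as viability read-out in RXRa-bla HEK293T cells (2,500/well, charcoal-stripped 2% FBS medium), 16h compound incubation at 37C. Loss of signal versus DMSO taken as cytotoxicity, analyzed by bidirectional curve fitting.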

The nature of experiment [15]: CCTE_Harrill_HTTr_Viability_MCF7: CCTE's 6-hour Cell Viability Assessment for the High-Throughput Transcriptomics (HTTr) Platform, in MCF-7 cells cultured in DMEM + 10% fetal bovine serum, Harrill Lab (AID 2284010; active = hit-call score of the fitted dose curve at least 0.9, where 1 is the maximum; inactive = score below 0.9). The gist of the method: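 PI exclusion, high-content imaging; 8-pt dilution series, 6 h exposure; bidirectional fit vs DMSO (neg. ctrl/baseline); gain of signal = loss of membrane integrity.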

Experiment [16] in a line: CCTE_Harrill_HTTr_Apoptosis_MCF7: CCTE's 6-hour Apoptosis Assessment for the High-Throughput Transcriptomics (HTTr) Platform, in MCF-7 cells cultured in DMEM + 10% fetal bovine serum, Harrill Lab (AID 2284011; active = hit-call score of the fitted dose curve at least 0.9, where 1 is the maximum; inactive = score below 0.9). The essentials: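 MCF-7 cells in DMEM + 10% fetal bovine serum were exposed to chemicals for 6 hours over an eight-point dilution series. Caspase-3/7 activation was imaged by high content imaging with CellEvent Caspase 3/7 Green; bidirectional fitting used DMSO as baseline.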

Cellular tumor antigen p53 (Homo sapiens), sequence (P04637 whole entry, looked up): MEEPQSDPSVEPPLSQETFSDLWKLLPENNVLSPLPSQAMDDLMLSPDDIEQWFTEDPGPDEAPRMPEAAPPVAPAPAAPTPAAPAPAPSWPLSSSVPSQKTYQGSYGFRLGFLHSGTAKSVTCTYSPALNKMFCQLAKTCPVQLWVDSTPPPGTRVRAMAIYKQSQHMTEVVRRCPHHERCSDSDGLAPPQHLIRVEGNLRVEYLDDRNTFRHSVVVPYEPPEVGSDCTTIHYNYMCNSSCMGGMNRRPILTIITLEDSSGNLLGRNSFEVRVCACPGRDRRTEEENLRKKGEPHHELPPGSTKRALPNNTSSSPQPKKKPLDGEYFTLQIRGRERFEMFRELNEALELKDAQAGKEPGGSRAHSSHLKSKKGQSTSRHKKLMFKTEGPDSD
THRB (gene 7068), sequence (P10828 whole entry, looked up, the tested form may be a part): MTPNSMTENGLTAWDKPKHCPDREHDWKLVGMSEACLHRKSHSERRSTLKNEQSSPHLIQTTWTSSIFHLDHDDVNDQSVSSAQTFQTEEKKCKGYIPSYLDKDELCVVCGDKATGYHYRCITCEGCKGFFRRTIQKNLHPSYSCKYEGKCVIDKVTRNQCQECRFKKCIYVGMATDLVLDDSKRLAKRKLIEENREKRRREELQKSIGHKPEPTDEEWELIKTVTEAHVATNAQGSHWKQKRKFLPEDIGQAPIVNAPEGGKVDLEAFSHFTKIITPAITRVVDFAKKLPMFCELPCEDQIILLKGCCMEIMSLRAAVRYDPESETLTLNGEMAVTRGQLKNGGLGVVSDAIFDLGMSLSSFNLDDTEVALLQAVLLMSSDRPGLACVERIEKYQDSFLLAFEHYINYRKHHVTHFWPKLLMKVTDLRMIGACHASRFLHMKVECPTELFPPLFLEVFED
THRA (gene 7067), sequence (P10827 whole entry, looked up, the tested form may be a part): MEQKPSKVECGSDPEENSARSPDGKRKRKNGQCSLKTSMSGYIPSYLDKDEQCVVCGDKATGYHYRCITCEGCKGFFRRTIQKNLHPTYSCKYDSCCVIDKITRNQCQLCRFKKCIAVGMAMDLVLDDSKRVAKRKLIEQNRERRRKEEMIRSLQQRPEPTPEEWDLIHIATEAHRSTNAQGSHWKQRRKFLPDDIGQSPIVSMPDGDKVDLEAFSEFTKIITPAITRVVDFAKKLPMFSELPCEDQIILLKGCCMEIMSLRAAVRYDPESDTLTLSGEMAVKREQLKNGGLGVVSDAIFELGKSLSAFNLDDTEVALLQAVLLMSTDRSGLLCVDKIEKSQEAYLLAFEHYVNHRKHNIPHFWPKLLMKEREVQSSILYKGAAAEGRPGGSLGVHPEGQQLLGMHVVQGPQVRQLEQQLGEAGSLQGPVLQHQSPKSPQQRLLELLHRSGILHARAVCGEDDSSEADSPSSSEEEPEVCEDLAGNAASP
Thyroid hormone receptor alpha (Rattus norvegicus) + Thyroid hormone receptor beta (Rattus norvegicus), sequence (P63059 whole entry, looked up): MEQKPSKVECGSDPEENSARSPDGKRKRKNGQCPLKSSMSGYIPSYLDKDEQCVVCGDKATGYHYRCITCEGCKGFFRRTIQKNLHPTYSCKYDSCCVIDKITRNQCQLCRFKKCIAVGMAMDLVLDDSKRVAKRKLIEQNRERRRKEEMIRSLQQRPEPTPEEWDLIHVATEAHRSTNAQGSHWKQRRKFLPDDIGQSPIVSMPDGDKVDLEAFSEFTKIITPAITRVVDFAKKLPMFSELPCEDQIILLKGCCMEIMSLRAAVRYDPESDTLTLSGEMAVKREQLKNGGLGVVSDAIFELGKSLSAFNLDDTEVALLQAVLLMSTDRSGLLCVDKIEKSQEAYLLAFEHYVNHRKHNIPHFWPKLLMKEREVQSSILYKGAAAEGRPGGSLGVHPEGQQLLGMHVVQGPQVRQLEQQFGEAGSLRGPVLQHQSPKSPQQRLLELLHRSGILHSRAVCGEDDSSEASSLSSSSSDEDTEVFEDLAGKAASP
Thyroid hormone receptor alpha (Rattus norvegicus) + Thyroid hormone receptor beta (Rattus norvegicus), sequence (P18113 whole entry, looked up): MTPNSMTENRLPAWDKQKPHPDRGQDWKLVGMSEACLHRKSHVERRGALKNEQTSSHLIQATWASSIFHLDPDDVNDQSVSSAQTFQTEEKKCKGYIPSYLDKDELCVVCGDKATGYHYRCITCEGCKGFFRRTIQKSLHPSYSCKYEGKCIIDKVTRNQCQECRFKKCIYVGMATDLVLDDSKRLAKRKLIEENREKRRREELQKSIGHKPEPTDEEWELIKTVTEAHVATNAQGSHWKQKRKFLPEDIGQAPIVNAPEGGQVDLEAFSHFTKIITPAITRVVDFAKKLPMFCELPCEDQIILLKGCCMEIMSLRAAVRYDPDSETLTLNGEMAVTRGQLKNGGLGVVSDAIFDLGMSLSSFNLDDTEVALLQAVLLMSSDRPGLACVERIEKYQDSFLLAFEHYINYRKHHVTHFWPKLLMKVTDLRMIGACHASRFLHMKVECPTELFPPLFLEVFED
Retinoic acid receptor RXR-alpha (Homo sapiens), sequence (P19793 whole entry, looked up): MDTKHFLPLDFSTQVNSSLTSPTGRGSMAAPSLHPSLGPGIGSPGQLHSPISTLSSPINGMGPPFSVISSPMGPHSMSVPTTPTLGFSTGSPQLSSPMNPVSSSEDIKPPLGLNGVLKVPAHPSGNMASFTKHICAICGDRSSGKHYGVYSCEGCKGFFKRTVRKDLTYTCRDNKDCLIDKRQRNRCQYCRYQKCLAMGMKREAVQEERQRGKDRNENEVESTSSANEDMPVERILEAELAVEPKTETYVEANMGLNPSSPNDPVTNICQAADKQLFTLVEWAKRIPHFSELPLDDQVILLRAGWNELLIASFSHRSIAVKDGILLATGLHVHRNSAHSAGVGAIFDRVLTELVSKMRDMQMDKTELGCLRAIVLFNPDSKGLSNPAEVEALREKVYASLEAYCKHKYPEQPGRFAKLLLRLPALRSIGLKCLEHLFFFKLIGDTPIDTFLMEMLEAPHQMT

By AC50 is commonly meant the concentration giving half of the maximal activity seen. For the compound `CCCCCCC[CH2][Sn]([Cl])([Cl])[CH2]CCCCCCC`, the AC50 in [1] is 66.6 µM (active); in [2] it was 67 µM (active); in experiment [3], 57.1 µM (active); in experiment [4], 21.2 µM (active); in [5], 36.5 µM (active). Further, the outcome in experiment [6], in [7] and in [8] was inactive.

As for `COc1ccc(Cc2nccc3cc(OC)c(OC)cc23)cc1OC`, the result in experiment [1], in experiment [2], in experiment [3], in [4], in experiment [5] and in experiment [6] was inactive. For the same compound, the call in experiment [7] and in experiment [8] was inactive.

As to `CCOC(=O)NC(C)(C)Cc1ccc(Cl)cc1`, the compound was classed as inactive in experiment [1], in experiment [2], in experiment [3], in experiment [4], in experiment [5] and in experiment [6]. Besides, the call in experiment [7] and in experiment [8] was inactive.

Consider `CCC(=O)O[C@]1(c2ccccc2)CCN(C)C[C@H]1C`, for which the compound was called inactive in [1], in [2], in experiment [3], in experiment [4], in experiment [5] and in [6]. Moreover, the compound was classed as inactive in experiment [7] and in experiment [8].

For the compound `Oc1ccc2[nH]cc(CCCCN3CC=C(c4ccccc4)CC3)c2c1`, the result in [1], in [2], in experiment [3], in experiment [4], in experiment [5] and in experiment [6] was inactive. The compound was called inactive in experiment [7] and in experiment [8].

In the case of `C[C@@H]1CC[C@H]2[C@@H](C)C(=O)O[C@@H]3O[C@@]4(C)CC[C@@H]1[C@]32OO4`, the call in [1], in experiment [2], in experiment [3], in experiment [4], in [5] and in experiment [6] was inactive. Moreover, the compound was classed as inactive in experiment [7] and in experiment [8].

For the compound `Clc1ccc(-c2ccc(Cl)c(Cl)c2Cl)c(Cl)c1Cl`, the compound was called inactive in experiment [1], in experiment [2], in experiment [3], in [4], in [5] and in experiment [6]. The outcome in experiment [8] was inactive.

On to `CNC(=O)ON=C(CSC)C(C)(C)C`, for which the result in experiment [1], in [2], in experiment [3], in [4], in experiment [5] and in experiment [6] was inactive. In addition, the compound was called inactive (in experiment [7]; in experiment [9]; in experiment [10]; in the experiment with THRA (gene 7067); with THRB (gene 7068) [11]; with THRB (gene 7068) [12]). Further, the result in experiment [13], in experiment [14], in experiment [15] and in [16] was inactive.

On to `CC(C)OC(=O)Cc1ccccc1`, for which the compound was classed as inactive in experiment [1], in experiment [2], in experiment [3], in experiment [4], in experiment [5] and in [6]. The result in experiment [8] was inactive.
